test system: RIPK5; conditions: concentration: 1 μM, replicates: in singlicate; n = 1
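Also: KINOMEscan kinase panel screen.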

SMILES | %Inh [%]
COc1cc(Nc2ncc3c(C)nc(-c4cc5ccccc5[nH]4)n3n2)cc(OC)c1OC [GW869516] | 0
COC(=O)Nc1nc2ccc(Oc3ccc(NC(=O)Nc4cc(C(F)(F)F)ccc4F)cc3)cc2n1C.Cl [GW692089] | 0
CCCCc1nn2ncccc2c1-c1ccnc(Nc2ccc(N3CCN(C)CC3)cc2)n1 [GW684941] | 56
O=C(O)C(F)(F)F.O=C(O)C(F)(F)F.O=c1[nH]ccc2nc(N[C@@H]3CCCNC3)nc(Nc3ccc(S(=O)(=O)N4CCOCC4)cc3)c12 [GSK2177277] | 98.3
Cl.Cl.NCC(C(=O)Nc1cc(Br)c(-c2ccnc3[nH]ccc23)s1)c1ccccc1 (stereo not shown) [GSK1269851] | 0
COc1ccc(-c2coc3ccc(-c4nnc(SCc5ccc(OC)c(C(F)(F)F)c5)o4)cc23)cc1 | 20
COc1cccc(-c2ccc3c(NC(=O)C4CC4)n[nH]c3n2)c1 [SB-710903] | 1
Oc1cc(Nc2ccnc3cc(I)ccc23)ccc1F [GW552771] | 0
COc1cc2c(cc1OCCN1CCNCC1)ncc1c3ccc(C#N)cc3[nH]c21 | 28
CCS(=O)(=O)c1ccc(OC)c(Nc2nccc(-c3c(-c4cccc(NC(=O)c5c(F)cccc5F)c4)nn4ncccc34)n2)c1 [GSK326180] | 10
Cc1cccc(Nc2nc(N[C@H]3CCNC3)ncc2C(N)=O)c1.Cl [GSK2197149] | 1

test system: ROCK1; conditions: concentration: 1 μM, replicates: in singlicate; n = 1

SMILES | %Inh [%]
COc1cc(Nc2nccc(N3CCC(NC(=O)Nc4cccc(C(C)=O)c4)C3)n2)cc(OC)c1OC (stereo not shown) [GSK1379753] | 25
CCn1c(-c2nonc2N)nc2c(C#CC(C)(C)O)ncc(OCCCCN)c21.O=C(O)C(F)(F)F.O=C(O)C(F)(F)F [GSK507274] | 97.2
COc1cc(Nc2nccc(-c3c(-c4cccc(NC(=O)c5c(F)cccc5F)c4)nn4ncccc34)n2)cc(OC)c1OC [GSK327238] | 12
O=C(Nc1n[nH]c2nc(-c3ccc(O)cc3)ccc12)C1CC1 [SB-710363] | 0
O=c1[nH]cc(-c2ccc(N3CCOCC3)cc2)c2sc(-c3cn[nH]c3)cc12 [GSK2276055] | 0
O=C(Nc1cccc(-c2nn3ccccc3c2-c2ccnc(Nc3cccc(F)c3)n2)c1)c1c(F)ccc(F)c1Cl [GSK357952] | 3
CC(C)c1nc(-c2cccc(NS(=O)(=O)c3c(F)cccc3F)c2F)c(-c2ccnc(Nc3ccc(N4CCOCC4)nc3)n2)s1 [GSK2008607] | 0
CC(=O)N1CCN(c2ccc(Nc3nccc(-c4sc(C(C)C)nc4-c4cccc(NS(=O)(=O)c5cccc(Cl)c5)c4)n3)cn2)CC1 [GSK1660437] | 0
O=C(Nc1cccc(-c2nn3ncccc3c2-c2ccnc(Nc3ccccc3)n2)c1)c1c(F)cccc1F [GSK198271] | 34
Cl.c1ccc(-c2ccc3c(Nc4ccc5[nH]ncc5c4)ccnc3c2)nc1 [GW440137] | 10
Cn1cc(-c2[nH]c3cc(NC(=O)[C@H](N)C4CCCCC4)cc4c3c2C=NNC4=O)cn1 | 85
CNC(=O)c1ccccc1Nc1nc(Nc2ccc(N3CCOCC3)cc2)ncc1Cl.Cl [GSK1576028] | 53
c1ccc(-c2cnc3nccnn23)cc1 [AH20685] | 0
CN(C)S(=O)(=O)c1cc(-c2ccc3nccc(-c4cccc(S(N)(=O)=O)c4)c3c2)cnc1N [GSK1669921] | 0
COc1cccc(NC(=O)NC2CCN(c3ccnc(Nc4cc(OC)c(OC)c(OC)c4)n3)C2)c1 (stereo not shown) [GSK1379763] | 4
C[C@@H](Oc1cc(-n2cnc3cc(-c4ccnc(NCCS(C)(=O)=O)c4)ccc32)sc1C(N)=O)c1ccccc1Cl [GSK907232] | 0
Fc1ccc(-c2ncn(C3CCNCC3)c2-c2ccnc(Oc3ccc(-c4ccccc4)cc3)n2)cc1 [SB-245391] | 0
COc1cccc(C(=O)Nc2cccc(Oc3ccc4nc(NC(=O)C5CC5)cn4n3)c2)c1 | 0
Nc1ncc(-c2cccnc2)c2scc(-c3ccc4c(c3)CCN4C(=O)Cc3ccccc3)c12 [GSK683281] | 0
Cc1occc1-c1ncc(OC[C@@H](N)Cc2c[nH]c3ccccc23)cc1-c1ccc2[nH]nc(C)c2c1.O=C(O)C(F)(F)F [GSK682037] | 74
